{
  "source": "PubChem BioAssay (NCATS)",
  "note": "Inconclusive results are not listed. Active and inactive are the calls of the source. Calls come from the whole dose curve; tested in HEK293 reporter line. % is set by controls: 0 for no effect and ±100 for the full control effect; potency is the fitted concentration of half-maximal effect.",
  "data": [
    {"assay": "qHTS for Inhibitors of the Functional Ribonucleoprotein Complex (vRNP) of Lymphocytic Choriomeningitis Arenaviruses (LCMV): Viability assay - alamar blue signal for LCMV Primary Screen (AID 1347085); note: nearly all actives have a fitted effect of over 80% in size", "conditions": "alamar blue viability counter-screen, LCMV vRNP screen cells; series mostly up to 57.5 µM; activity change, negative = lower viability: at the top concentration", "values": [
      {"smiles": "COc1nn(CSP(=S)(OC)OC)c(=O)s1", "activity change, negative = lower viability": "-18.1% [at 115 µM] (inactive)"},
      {"smiles": "O=C(N[C@@H](COc1ccc2[nH]c(=O)[nH]c2c1)c1ccccc1)c1cccn(Cc2ccc(F)c(F)c2)c1=O", "activity change, negative = lower viability": "-3.38% (inactive)"},
      {"smiles": "C[C@]12CC[C@H]3[C@@H](CCC4=CC(=O)CC[C@@]43C)[C@H]1CC[C@H]2OC(=O)CCC1CCCC1", "Potency": "6.11 µM (active)"},
      {"smiles": "CC(C)(O)C=CC(=O)[C@](C)(O)[C@H]1[C@H](O)C[C@]2(C)[C@@H]3CC=C4[C@@H](C=C(O)C(=O)C4(C)C)[C@]3(C)C(=O)C[C@@]12C", "Potency": "9.68 µM (active)"},
      {"smiles": "Clc1ccccc1C(c1ccccc1)(c1ccccc1)n1cccn1", "activity change, negative = lower viability": "-5.9% (inactive)"},
      {"smiles": "CC(C)[C@]12O[C@@H]1[C@@H]1O[C@]13[C@]1(O[C@H]1C[C@@H]1C4=C(CC[C@@]13C)C(=O)OC4)[C@H]2O", "activity change, negative = lower viability": "-130% (inactive)"},
      {"smiles": "c1cc2c(cc1[C@H]1OC[C@H]3[C@H]1CO[C@H]3c1ccc3c(c1)OCO3)OCO2", "activity change, negative = lower viability": "61.3% (inactive)"},
      {"smiles": "O=C(O)CC[N+](=O)[O-]", "Potency": "inactive"},
      {"smiles": "C[C@@H]1CC[C@@]2(OC1)O[C@H]1C[C@H]3[C@@H]4CC=C5C[C@@H](O[C@@H]6O[C@H](CO)[C@@H](O[C@@H]7O[C@@H](C)[C@H](O)[C@@H](O)[C@@H]7O)[C@H](O)[C@@H]6O[C@@H]6O[C@@H](C)[C@H](O)[C@@H](O)[C@@H]6O)CC[C@]5(C)[C@@H]4CC[C@]3(C)[C@@H]1[C@H]2C", "activity change, negative = lower viability": "-34.9% (inactive)"},
      {"smiles": "CC(N[C@H]1C[C@H]1c1ccccc1)c1ccc2c(c1)OCCO2", "note": "(stereo partly specified)", "activity change, negative = lower viability": "-25.5% (inactive)"},
      {"smiles": "CC(=O)O[C@@]12CO[C@H]1C[C@H](O)[C@@]1(C)C(=O)[C@H](O)C3=C(C)[C@@H](O)C[C@@](O)([C@@H](OC(=O)c4ccccc4)[C@@H]21)C3(C)C", "Potency": "21.7 µM (active)"}
    ]}
  ]
}
